Bioassay records from PubChem.
Sampled rows, rich in hits. Any-hit rate of the full collection: about 4%.
RecA splice inh: blocks M. tuberculosis RecA intein splicing; P9WHJ3; cell-free RecA intein splicing, fluorescence; inhibition, % (test concentration not listed); 290,000 compounds, 0.75% hits; in the data active = inhibition above about 30%; inconclusive = no clear call, values can overlap the other calls;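 note: 0% = vehicle wells and 100% = reference inhibitor control wells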
Mtb bLac sens: beta-lactam sensitization of Mtb H37Rv; M. tuberculosis H37Rv growth with meropenem, percent inhibition; inhibition, % at 25 µM; 330,000 compounds, 0.27% hits; AID 434955; call rule not given here;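 note: growth measured after seven days incubation then overnight dye step; 0% = bacteria only wells and 100% = bacteria with antibiotic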
Rv3671c protease: inhibits the M. tuberculosis serine protease Rv3671c; 320,000 compounds, 0.048% hits; P9WHR9; inhibition, % at 5.96 µM; AID 2606; in the data active = inhibition above about 38%;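 note: extracellular domain of Rv3671c used as enzyme; 0% = enzyme with DMSO and 100% = no enzyme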
Target sequence (P9WHR9 whole entry, looked up, the tested form may be a part): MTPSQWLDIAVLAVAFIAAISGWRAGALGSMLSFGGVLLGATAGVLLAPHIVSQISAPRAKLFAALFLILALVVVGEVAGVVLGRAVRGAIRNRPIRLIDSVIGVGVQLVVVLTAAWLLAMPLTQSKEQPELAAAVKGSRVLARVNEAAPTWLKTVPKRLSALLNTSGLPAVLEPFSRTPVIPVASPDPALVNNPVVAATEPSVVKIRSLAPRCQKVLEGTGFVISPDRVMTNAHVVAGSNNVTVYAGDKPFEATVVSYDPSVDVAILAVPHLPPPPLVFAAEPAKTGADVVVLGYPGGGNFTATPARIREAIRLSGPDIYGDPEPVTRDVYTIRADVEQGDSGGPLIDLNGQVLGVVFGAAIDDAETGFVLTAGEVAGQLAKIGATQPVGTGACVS
GDH-TPI counter-1: counter-screen for M. tuberculosis FBA inhibitors: GDH-TPI coupled enzymes; 360,000 compounds, 1.2% hits; GDH-TPI coupled enzyme counterscreen, NADH absorbance; inhibition, % at 4.8 µM; AID 588335; in the data active = inhibition above about 30%;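 note: 0% = DMSO wells and 100% = wells lacking the enzyme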
Mtb UGM inh: inhibitors of M. tuberculosis UDP-galactopyranose mutase; AID 504406; purified UGM, fluorescence polarization probe displacement; inhibition, % at 10 µM; 320,000 compounds, 0.06% hits; in the data active = inhibition above about 10%, passing the limit was not always enough; inconclusive = no clear call, values can overlap the other calls
FBA Mtb inh: Mtb fructose-bisphosphate aldolase inhibition | P9WQA3 | purified M. tuberculosis FBA, fluorescence read-out | inhibition, % at 1 µM | 360,000 compounds, 2.3% hits;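 note: 0% = vehicle and 100% = reference inhibitor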
Mtb FBA inh conf: confirmation of M. tuberculosis fructose-bisphosphate aldolase inhibitors. inhibition, % at 1 µM. AID 651616. shares compounds with FBA Mtb inh. purified M. tuberculosis FBA, fluorescence read-out. 5,600 compounds, 78% hits;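 note: 0% = vehicle wells and 100% = reference inhibitor wells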
GDH-TPI counter-2: inhibits GDH-TPI coupling enzymes, flagging Mtb FBA hits; AID 652141; GDH-TPI coupled enzyme counterscreen, fluorescence; inhibition, % at 1 µM; 5,600 compounds, 81% hits; shares compounds with FBA Mtb inh; in the data active = inhibition above about 10%
GDH-TPI DR: counter-screen for M. tuberculosis FBA inhibitors: GDH-TPI dose response; shares compounds with FBA Mtb inh; GDH-TPI coupled enzyme assay, fluorescence, artifact counterscreen; IC50, µM; 170 compounds, 79% hits; AID 652145; call rule not given here
The depositor's hits bear a star; ? = inconclusive; nt = no result shown; + = active, no number. Cut-off read from the data, not from the text of the source, unless noted: active = inhibition above about 27%; inactive = the rest.

SMILES	RecA splice inh	Mtb bLac sens	Rv3671c protease	GDH-TPI counter-1	Mtb UGM inh	FBA Mtb inh	Mtb FBA inh conf	GDH-TPI counter-2	others
CCOC(=O)C1CCN(C(=O)c2cc3c(=O)n4cccc(C)c4nc3s2)CC1	-23	1	-10	12	0	100*	+	166*
CCCCc1cc(=O)oc2cc(OC(C)C(=O)NCC3CCC(C(=O)O)CC3)c(Cl)cc12 (stereo not given)	11	-11	-5	8	2	6	nt	nt
CC(C)(C)OC(=O)N[C@@H](Cc1ccccc1)c1nnc(SCC(N)=O)o1	-1	-12	4	4	1	-5	nt	nt
O=C(CSc1nc2scc(-c3ccccc3)c2c(=O)[nH]1)Nc1ccccc1	-1	-5	-25	15	0	33*	-7	-6
C/C(=N\NC(=O)c1ccc(NS(=O)(=O)c2cccs2)cc1)c1ccccc1	-2	3	-13	16	3	2	nt	nt
Cc1ccc(Cc2c(C)c(C#N)c3[nH]c4ccccc4n3c2=O)cc1	0	100	13	-5	-1	48*	95*	65*
Cc1ccccc1OCC(=O)Nc1nnc(C2CCCC2)s1	1	-6	-13	-2	2	-2	nt	nt
COc1cc(/C=N/N=C2/NC(=O)C(CC(=O)O)S2)ccc1OCc1cccc(Cl)c1 (stereo not given)	3	72	2	25	0	-2	nt	nt
Cc1ccc(SCC(=O)N2CCN(S(=O)(=O)c3cccs3)CC2)cc1	nt	-9	-3	3	-1	6	nt	nt
CCCCc1cc(=O)oc2cc(C)cc(OCC(=O)NCc3ccncc3)c12	-3	-9	-10	7	0	81*	139*	108*
CN(CC(=O)Nc1ccc(Cl)c(C(F)(F)F)c1)C(=O)CCN1C(=O)C2CC=CCC2C1=O (stereo not given)	0	-5	0	-5	-5	0	nt	nt
S=C(Nc1ccc(-c2nc3ccccc3[nH]2)cc1)Nc1cccnc1	10	-3	-4	11	-1	89*	64*	60*
CCc1nc2c(OCC(=O)C(C)(C)C)cccn2c1N(C)C(=O)Nc1ccccc1OC	nt	nt	nt	15	nt	0	nt	nt
O=S(=O)(c1ccc(Cl)cc1)N1CN2CCN(C2)C1	3	-7	-11	8	1	-2	nt	nt
CCn1c(-c2cccs2)nc2ccccc21	0	64	5	2	2	58*	123*	108*
CCOC(=O)c1cc(C#N)c(SCC(=O)O)[nH]c1=O	1	1	10	17	9	43*	32*	22*
Cn1c(NCCCO)nc2c(c1=O)C1(CCCCC1)Cc1ccccc1-2	nt	1	-1	15	-2	65*	122*	85*
COc1ccc(OC)c(-n2c(N)c(C(=O)NCC3CCCO3)c3nc4ccccc4nc32)c1 (stereo not given)	9	nt	nt	3	nt	5	nt	nt
COc1ccc(/C=C/c2c(-c3ccc(OC)cc3)sc3ccc(N4CCOCC4)cc23)cc1	-2	-3	0	23	-2	4	nt	nt
COc1cc(-c2ccc3oc(-c4ccsc4)cc(=O)c3c2)cc(OC)c1OC	nt	95	-20	20	1	-2	nt	nt
O=c1[nH]c2ccc(Cl)cc2c(O)c1Cc1ccccc1	-5	10	-8	12	4	35*	+	193*
CC(C)(C)c1ccc(S(=O)(=O)N2CCN(C(=O)C3CCC3)CC2)cc1	-3	-12	-1	6	-2	0	nt	nt
CCOc1cc(C)cc2oc(=O)c3c(c12)CCCC3	2	0	-1	1	0	8	nt	nt
O=C1N=C(N2CCN(c3ccccc3)CC2)S/C1=C/c1cccs1	7	66	0	26	4	34*	6	-8
CCN(CC)C(=O)Cn1cc(S(=O)(=O)CC(=O)NC2CCCCC2)c2ccccc21	0	-11	-6	-10	?	33*	99*	83*
SMILES	RecA splice inh	Mtb bLac sens	Rv3671c protease	GDH-TPI counter-1	Mtb UGM inh	FBA Mtb inh	Mtb FBA inh conf	GDH-TPI counter-2	others
COc1ccc(Cn2cc(Cn3c4ccccc4c(=O)n3C(C)C)nn2)cc1	nt	nt	nt	nt	nt	105*	77*	55*
CCN(CC)CCNC(=O)CCc1c(C)nc2c(c(C)nn2-c2ccc(C)c(C)c2)c1C	-1	5	nt	1	-3	36*	197*	196*
COC(=O)c1oc2nc(C)cc(C)c2c1N	1	2	-2	16	-1	69*	47*	40*
COc1ccc(Nc2oc(-c3ccccc3F)nc2C#N)cc1	-6	-12	5	22	-1	2	nt	nt
CCNC(COC(=O)c1ccc([N+](=O)[O-])cc1)C1CCCCC1 (stereo not given)	nt	nt	nt	3	nt	3	nt	nt
Cc1cccc(NC(=O)CNC(=O)COc2ccc(-c3ccc(C#N)cc3)cc2)c1C	-3	-5	-57	10	-1	29*	101*	80*
Cn1c(=O)c([N+](=O)[O-])c(N2CCSCC2)c2ccccc21	nt	-7	1	23	-5	1	nt	nt
CS(=O)(=O)Nc1ccccc1-c1cccc2nccn12	nt	nt	nt	-1	nt	40*	58*	39*
CCn1c(=O)c2cc(C(=O)NCCCOC)sc2c2ccccc21	-2	-2	6	26	-3	54*	+	186*
COc1ccc(C(C(=O)NC(C)(C)C)N(CCc2ccccc2)C(=O)CCC(=O)Nc2cc(C)on2)cc1 (stereo not given)	-1	3	6	5	-3	-1	nt	nt
CNC(=O)/C(C#N)=C/c1c(N2CCN(C)CC2)nc2c(C)cccn2c1=O	-230	-1	-3	17	2	28*	62*	59*
COc1cccc(-c2cnc(C(O)c3cc(C)ccc3C)[nH]2)c1 (stereo not given)	nt	nt	nt	-1	nt	-1	nt	nt
CCCC(=O)Nc1ccc2c(c1)C(=O)N(CCC(=O)O)C2=O	-4	-2	-1	14	0	41*	116*	89*
CCc1cc(=O)oc2c(C)c(OC(C)C(=O)NCCCN3CCOCC3)ccc12 (stereo not given)	1	-2	-2	12	1	11	nt	nt
COc1cccc(-c2csc(NNC(=O)c3cccs3)n2)c1	4	90	11	4	8	64*	28*	14*
Cc1ccc(SCc2ccc(C(=O)NCc3cccnc3)cc2)cc1	5	2	-8	2	-1	-2	nt	nt
CCCOc1ccccc1OCC(=O)Nc1cccc(S(=O)(=O)NC2=NCCC2)c1	nt	nt	nt	5	nt	6	nt	nt
